From the antibiotic and cytotoxicity screens of Wong et al. (2023) come the findings set out here.

Among all 39,000 compounds or so, about 3,300 (8.5%) were called active. Only a selection was taken, and actives are over-represented in it overall.

This assay relates to HepG2. Briefly: cytotoxicity call (relative viability < 0.9). To be noted: 10 µM.
Turning to `Cc1ccc(S(=O)(=O)N(C)C[C@@H]2OCCCC[C@@H](C)Oc3ccc(NC(=O)NC4CCCCC4)cc3C(=O)N([C@@H](C)CO)C[C@@H]2C)cc1`, the cytotoxicity call is “inactive”. On to `CCCNC(=O)N1C[C@H](C)[C@H](OC)CN(C)C(=O)c2cc(NS(=O)(=O)CC(F)(F)F)ccc2OC[C@@H]1C`, for which the cytotoxicity call is “inactive”. In the case of `O=C(Oc1cccc2cccnc12)c1ccccc1` it was “active”; in that of `C[C@H](CO)N1C[C@H](C)[C@@H](CN(C)C(=O)Nc2ccc(C(F)(F)F)cc2)Oc2ncc(/C=C/c3ccccc3)cc2C1=O`, “inactive”. In the case of `C[C@H](CO)N1C[C@H](C)[C@H](CN(C)C(=O)C2CCOCC2)Oc2ncc(C#Cc3cccc(F)c3)cc2C1=O` it was “inactive”; in that of `COc1ncccc1N`, “inactive”. As for `C[C@H](CO)N1C[C@H](C)[C@H](CN(C)Cc2ccc(Oc3ccccc3)cc2)Oc2ccc(NC(=O)Nc3ccccc3)cc2C1=O`, the cytotoxicity call is “inactive”. In the case of `C[C@H](CO)N1C[C@H](C)[C@H](CN(C)Cc2ccc(C(=O)Nc3ccccc3N)cc2)OCCCC[C@H](C)Oc2ccc(N(C)C)cc2C1=O` it was “inactive”. In the case of `Cc1noc(C)c1S(=O)(=O)Nc1ccc2c(c1)C(=O)N([C@@H](C)CO)C[C@H](C)[C@@H](CN(C)S(=O)(=O)c1cn(C)cn1)OCCCC[C@H](C)O2` it was “inactive”. In the case of `COCCOC(=O)N1C(=O)[C@@]2(c3cc(C#CCC(C(=O)OC)C(=O)OC)ccc31)[C@H](C(=O)NC[C@H](O)c1ccccc1)[C@H]1C(=O)O[C@H](c3ccccc3)[C@H](c3ccccc3)N1[C@@H]2c1ccc(OCCO)cc1` it was “inactive”. Consider `CC(C)NC(=O)Nc1ccc2c(c1)CC(=O)N([C@H](C)CO)C[C@@H](C)[C@H](CN(C)Cc1ccc(C(=O)O)cc1)O2`, for which the cytotoxicity call is “inactive”. `C[C@@H]1CN([C@H](C)CO)S(=O)(=O)c2ccc(C#Cc3cccnc3)cc2O[C@H]1CN(C)CC1CCCC1`: the cytotoxicity call was “inactive”.

Turning to `Cc1ccc(S(=O)(=O)Nc2ccc3c(c2)C(=O)N([C@@H](C)CO)C[C@H](C)[C@@H](CN(C)S(=O)(=O)c2ccc(Cl)cc2)OCCCC[C@@H](C)O3)cc1`, the cytotoxicity call is “inactive”. In the case of `C[C@@H]1CCCCO[C@H](CN(C)S(=O)(=O)c2ccc(F)cc2)[C@@H](C)CN([C@@H](C)CO)C(=O)c2cc(NC(=O)C3CCCCC3)ccc2O1` it was “inactive”. In the case of `C[C@@H]1CCCCO[C@H](CN(C)Cc2ccc(Cl)c(Cl)c2)[C@@H](C)CN([C@H](C)CO)C(=O)c2cc(NS(=O)(=O)c3ccc(Cl)cc3)ccc2O1`, the cytotoxicity call is “active”. Under `Cc1ccc(S(=O)(=O)Nc2ccc3c(c2)C(=O)N([C@H](C)CO)C[C@@H](C)[C@H](CN(C)Cc2ccc(C(F)(F)F)cc2)OCCCC[C@H](C)O3)cc1` stands “active”.

With `C[C@@H]1CN([C@H](C)CO)C(=O)c2cc(NC(=O)Cc3ccccc3)ccc2O[C@H]1CN(C)S(=O)(=O)c1ccccc1`, the cytotoxicity call was “inactive”.

As for `COc1c(C)c2c(c(O)c1CC=C(C)CCC(=O)OCCN1CCOCC1)C(=O)OC2`, the cytotoxicity call is “inactive”.

As for `Cn1cc(CO)cn1`, the cytotoxicity call was “inactive”.

As to `COc1ccc(NC(=O)Nc2ccc3c(c2)C(=O)N([C@H](C)CO)C[C@H](C)[C@@H](CN(C)Cc2ccc(Oc4ccccc4)cc2)O3)cc1`, the cytotoxicity call was “active”. Regarding `CN1CCc2nc(C(=O)N[C@@H]3C[C@@H](C(=O)N(C)C)CC[C@@H]3NC(=O)C(=O)Nc3ccc(Cl)cn3)sc2C1`, the cytotoxicity call was “inactive”. In the case of `COc1ccc([Si](C)(C)[C@H]2[C@H](CC(=O)N3Cc4ccccc4C[C@H]3CO)O[C@@]3(C(=O)N(Cc4cccc(N5C(=O)c6cccc7cccc5c67)c4)c4ccccc43)[C@@H]2C)cc1` it was “active”; in that of `C[C@@H]1CCCCO[C@H](CN(C)C(=O)C2CCCCC2)[C@@H](C)CN([C@@H](C)CO)C(=O)c2cc(NC(=O)Nc3ccc(F)cc3)ccc2O1`, “active”. In the case of `C[C@@H]1CN([C@@H](C)CO)C(=O)c2cc(NC(=O)Nc3cccc4ccccc34)ccc2O[C@@H](C)CCCCO[C@H]1CN(C)CC1CC1` it was “inactive”. Under `C[C@@H]1CCCCO[C@H](CN(C)Cc2ccc3c(c2)OCO3)[C@@H](C)CN([C@H](C)CO)C(=O)c2cc(NC(=O)Nc3ccccc3)ccc2O1` stands “inactive”; under `CC1(C)CCC2=C(O1)C(=O)c1ccccc1C2=O` [alpha-LAPACHONE ], “inactive”. On to `Cc1ccc(S(=O)(=O)Nc2ccc3c(c2)C(=O)N([C@H](C)CO)C[C@H](C)[C@@H](CN(C)CC2CCCCC2)OCCCC[C@H](C)O3)cc1`, for which the cytotoxicity call was “inactive”.

Regarding `COc1ccc(S(=O)(=O)N(C)C[C@@H]2OCCCC[C@H](C)Oc3ccc(NC(=O)Nc4ccc(C(F)(F)F)cc4)cc3C(=O)N([C@H](C)CO)C[C@@H]2C)cc1`, the cytotoxicity call was “inactive”. Under `CN(C)CCCNC(=O)C[C@@H]1CC[C@H]2[C@H](COc3ccc(NC(=O)c4cccc(F)c4)cc3C(=O)N2C)O1` stands “inactive”; under `Cc1nc2[nH]c(C)c(CCC(=O)O)c(=O)n2n1`, “inactive”; under `Cc1noc(C)c1NC(=O)N(C)C[C@@H]1Oc2ccc(NC(=O)CCCN(C)C)cc2C(=O)N([C@@H](C)CO)C[C@@H]1C`, “inactive”. As to `Cc1c(CN2CCC(Nc3ncnc4sc(CC(F)(F)F)cc34)CC2)ccc2c1cc(C#N)n2Cc1cn[nH]c1`, the cytotoxicity call was “active”.

With `COc1ccc(NC(=O)Nc2ccc3c(c2)C(=O)N([C@H](C)CO)C[C@@H](C)[C@@H](CN(C)Cc2ccc(C(F)(F)F)cc2)OCCCC[C@H](C)O3)cc1`, the cytotoxicity call was “inactive”.

On to `C[C@@H]1CN([C@@H](C)CO)S(=O)(=O)c2ccc(C#CC3CC3)cc2O[C@H]1CN(C)C(=O)Cc1ccncc1`, for which the cytotoxicity call is “inactive”. With `CCC(=O)N1CCC[C@@H]1C(=O)O`, the cytotoxicity call was “inactive”. `C[C@@H]1CN([C@@H](C)CO)C(=O)c2cc(NC(=O)Nc3ccc(C(F)(F)F)cc3)ccc2O[C@@H]1CN(C)Cc1ccc(-c2ccccc2)cc1`: the cytotoxicity call is “active”. In the case of `[Fe+3].CC/1=C(CCC(=O)O)/C/2=C/c3[nH]c(c(c3CCC(=O)O)C)/C=C/3\N=C(/C=C/4\N=C(\C=C1/N2)C(=C4C)C=C)C(=C3C)C=C` it was “active”. Under `C[C@@H]1CN([C@H](C)CO)C(=O)c2cc(NS(C)(=O)=O)ccc2O[C@H]1CN(C)C(=O)Nc1ccc2c(c1)OCO2` stands “inactive”; under `Cc1noc(C)c1NC(=O)Nc1ccc2c(c1)C(=O)N([C@H](C)CO)C[C@H](C)[C@@H](CN(C)Cc1ccc(Cl)c(Cl)c1)OCCCC[C@@H](C)O2`, “inactive”; under `C[C@H]1CN([C@@H](C)CO)C(=O)c2cccc(NC(=O)NC3CCCCC3)c2O[C@H]1CN(C)Cc1ccc(C(=O)Nc2ccccc2N)cc1`, “inactive”. Under `Cc1noc(C)c1S(=O)(=O)Nc1ccc2c(c1)C(=O)N([C@@H](C)CO)C[C@H](C)[C@@H](CN(C)Cc1ccc(C(=O)Nc3ccccc3N)cc1)OCCCC[C@@H](C)O2` stands “inactive”; under `NCc1ccc2occc2c1`, “inactive”. In the case of `Cc1noc(C)c1S(=O)(=O)Nc1ccc2c(c1)CC(=O)N([C@@H](C)CO)C[C@@H](C)[C@H](CN(C)S(=O)(=O)c1ccc(Cl)cc1)O2`, the cytotoxicity call is “active”.

On to `N[C@@H](Cc1cc(I)c(Oc2ccc(O)c(I)c2)c(I)c1)C(=O)O`, for which the cytotoxicity call was “inactive”. With `CC(C)(C)C(=O)OCOP(=O)(OCOC(=O)C(C)(C)C)C(C)(Oc1ccc(O)cc1)P(=O)(OCOC(=O)C(C)(C)C)OCOC(=O)C(C)(C)C`, the cytotoxicity call is “active”.

Consider `COc1cccc(OC[C@@H](O)CN(CCO)CCO)c1`, for which the cytotoxicity call was “inactive”. In the case of `Cc1ccccc1S(=O)(=O)N1C[C@H](O)COC[C@@H]2O[C@@H](CC(=O)N3CCC(Cc4ccccc4)CC3)CC[C@H]21` it was “inactive”; in that of `Nc1cccc(O)c1`, “inactive”. Consider `C[C@H](CO)N1C[C@H](C)[C@H](CN(C)C(=O)C2CCCCC2)OCCCC[C@H](C)Oc2ccc(NS(=O)(=O)c3ccccc3)cc2C1=O`, for which the cytotoxicity call was “inactive”. For the compound `C[C@H](CO)N1C[C@H](C)[C@@H](CN(C)C(=O)C2CC2)Oc2ncc(-c3ccc(C(=O)N(C)C)cc3)cc2C1=O`, the cytotoxicity call was “inactive”. Under `C[C@@H]1CCCCO[C@@H](CN(C)Cc2ccccc2)[C@H](C)CN([C@H](C)CO)C(=O)c2cc(NC(=O)NC3CCCCC3)ccc2O1` stands “inactive”. Under `C[C@H](CO)N1C[C@H](C)[C@H](CN(C)C(=O)Nc2ccccc2)OCCCC[C@H](C)Oc2ccc(NC(=O)CCC(F)(F)F)cc2C1=O` stands “inactive”; under `COc1ccc2c3c([nH]c2c1)[C@H](CO)N(C[C@]13CN(Cc2ccccc2)C1)S(=O)(=O)c1cn(cn1)C`, “inactive”. In the case of `O=C/C=C/c1ccccc1Cl` it was “inactive”.

For `C[C@H](CO)N1C[C@H](C)[C@H](CN(C)C(=O)Nc2ccc(C(F)(F)F)cc2)OCCCC[C@H](C)Oc2ccc(NC(=O)Nc3ccc4c(c3)OCO4)cc2C1=O`, the cytotoxicity call was “inactive”. Take `C[C@@H]1CCCCO[C@@H](CN(C)CC2CCCCC2)[C@H](C)CN([C@@H](C)CO)C(=O)c2cc(NC(=O)Nc3ccc(F)cc3)ccc2O1`: the cytotoxicity call is “active”.

With `C[C@@H]1CCCCO[C@H](CN(C)C(=O)Cc2ccccc2)[C@H](C)CN([C@@H](C)CO)C(=O)c2cc(NS(=O)(=O)c3ccc(Cl)cc3)ccc2O1`, the cytotoxicity call was “inactive”. In the case of `C[C@H](CO)N1C[C@H](C)[C@H](CN(C)Cc2ccc(C(F)(F)F)cc2)Oc2ccc(NC(=O)Nc3ccccc3)cc2C1=O` it was “active”; in that of `C[C@@H]1CN([C@H](C)CO)S(=O)(=O)c2ccc(Br)cc2O[C@H]1CN(C)CC1CCOCC1`, “inactive”; in that of `O=C(C[C@H]1CC[C@@H]2[C@H](COC[C@@H](O)CN2C(=O)Nc2ccc(Cl)c(Cl)c2)O1)NCc1ccc(Cl)c(Cl)c1`, “inactive”.

For `C[C@H](CO)N1C[C@H](C)[C@@H](CN(C)Cc2ccc(C(F)(F)F)cc2)Oc2ccc(NC(=O)Nc3ccccc3)cc2C1=O`, the cytotoxicity call was “active”. In the case of `C[C@@H]1CN([C@@H](C)CO)S(=O)(=O)c2ccc(C#C[C@@H](C)O)cc2O[C@H]1CN(C)C(=O)CN(C)C` it was “inactive”; in that of `COc1ccccc1C(=O)Nc1ccc2c(c1)C(=O)N(C)[C@H]1CC[C@@H](CC(=O)NCc3ccc(Cl)c(Cl)c3)O[C@@H]1CO2`, “active”. With `Cc1noc(C)c1S(=O)(=O)Nc1ccc2c(c1)C(=O)N([C@H](C)CO)C[C@@H](C)[C@@H](CN(C)Cc1ccc(Cl)c(Cl)c1)OCCCC[C@H](C)O2`, the cytotoxicity call is “active”. Consider `Cc1ccc(S(=O)(=O)N(C)C[C@H]2OCCCC[C@H](C)Oc3ccc(NS(=O)(=O)c4ccc(F)cc4)cc3C(=O)N([C@H](C)CO)C[C@H]2C)cc1`, for which the cytotoxicity call is “inactive”. In the case of `O=C(C[C@H]1CC[C@@H]2[C@H](COC[C@H](O)CN2S(=O)(=O)c2ccccc2Cl)O1)NCc1ccccc1Cl` it was “inactive”. As to `Nc1ncnc(N[C@H]2CCS(=O)(=O)C2)c1[N+](=O)[O-]`, the cytotoxicity call was “inactive”. In the case of `C[C@@H]1CN([C@H](C)CO)C(=O)c2cccc(NS(C)(=O)=O)c2O[C@H]1CN(C)C(=O)Nc1ccc2c(c1)OCO2` it was “inactive”.
